# Screening data from PubChem.
# In the library only some 4.2% were active in any assay of this set; here they are far more common.
# RecA splice inh = inhibitors of M. tuberculosis RecA intein splicing; P9WHJ3; cell-free RecA intein splicing, fluorescence; inhibition, % (no concentration beside the values); actives 0.75% (n = 290,000); in the data active = inhibition above about 30%;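 note: 0% = vehicle wells and 100% = reference inhibitor control wells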
# GDH-TPI counter-1 = GDH-TPI coupled enzyme inhibition counter-screen; inhibition, % at 4.8 µM; AID 588335; GDH-TPI coupled enzyme counterscreen, NADH absorbance; actives 1.2% (n = 360,000); in the data active = inhibition above about 30%;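 note: 0% = DMSO wells and 100% = wells lacking the enzyme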
# CCHFV vOTU inh = CCHFV vOTU protease inhibition; Pep-AMC fluorescence; inhibition, % at 11.5 µM; actives 0.55% (n = 370,000); AID 651958; in the data active = inhibition above about 30%; note: 0% = vehicle wells with enzyme and 100% = no enzyme wells
# FBA Mtb inh = inhibitors of M. tuberculosis fructose-bisphosphate aldolase. purified M. tuberculosis FBA, fluorescence read-out. inhibition, % at 1 µM. actives 2.3% (n = 360,000). AID 588726;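 note: 0% = vehicle and 100% = reference inhibitor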
# Target sequence (P9WQA3 whole entry, looked up): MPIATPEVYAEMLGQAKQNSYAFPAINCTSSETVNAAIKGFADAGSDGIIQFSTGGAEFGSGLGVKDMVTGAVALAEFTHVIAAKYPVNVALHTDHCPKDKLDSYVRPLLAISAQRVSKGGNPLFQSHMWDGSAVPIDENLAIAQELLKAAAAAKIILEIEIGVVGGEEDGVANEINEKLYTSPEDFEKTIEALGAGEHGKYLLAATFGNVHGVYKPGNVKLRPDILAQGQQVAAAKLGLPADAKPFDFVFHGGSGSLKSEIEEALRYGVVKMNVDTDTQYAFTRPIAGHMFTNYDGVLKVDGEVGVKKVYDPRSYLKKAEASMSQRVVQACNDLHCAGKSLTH
# Mtb FBA inh conf = Mtb FBA inhibition, confirmed; shares compounds with FBA Mtb inh; purified M. tuberculosis FBA, fluorescence read-out; inhibition, % at 1 µM; actives 78% (n = 5,600); AID 651616;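 note: 0% = vehicle wells and 100% = reference inhibitor wells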
# GDH-TPI counter-2 = counter-screen for M. tuberculosis FBA inhibitors: GDH-TPI coupled enzyme inhibition | shares compounds with FBA Mtb inh | GDH-TPI coupled enzyme counterscreen, fluorescence | inhibition, % at 1 µM | actives 81% (n = 5,600) | AID 652141; in the data active = inhibition above about 10%
# Starred values were filed as active, the others as inactive; . = not tested or not shown; + = active, no number; ! = repeats disagree. Cut-off read from the data, not from the text of the source, unless noted: active = inhibition above about 27%; inactive = the rest.
SMILES,RecA splice inh,GDH-TPI counter-1,CCHFV vOTU inh,FBA Mtb inh,Mtb FBA inh conf,GDH-TPI counter-2
CCOC(=O)C1CCN(C(=O)c2cc3cc4ccc(OC)cc4nc3o2)CC1,-7.2,23.6,-33.7,106.2*,24.8,16.8*
Cc1cc(C(=O)NCC(C)(C)N2CCOCC2)c(C)o1,0.0,6.5,0.0,3.6,.,.
CCOC(=O)c1cnc2sc3c(n2c1=O)CCCC3,.,22.6,-102.1,107.5*,53.2*,45.0*
O=c1c(NCCc2ccc(Cl)cc2)c(-c2ccccc2)c1=O,-4.4,7.3,-6.3,2.4,.,.
O=C(O)C1=CC2C=C(Cl)C=CC2OC1=O (stereo not given),.,5.0,8.7,12.1,.,.
O=C(Cn1c2ccc(F)cc2c2nc3n(c(=O)c21)CCS3)NCC1CCCO1 (stereo not given),-0.3,8.8,-18.1,30.4*,62.4*,54.6*
CC(C)CNc1cccc2c1S(=O)(=O)N(Cc1cn(Cc3ccc(F)cc3)nn1)Cc1ccccc1O2,.,.,-0.8,.,.,.
O=C(CCN1C(=O)/C(=C\c2cccs2)SC1=S)Nc1ccc(C(=O)O)cc1,20.8,4.7,13.8,-4.3,.,.
O=c1c2ccccc2c(/C=N/c2n[nH]c(CCCO)n2)c(O)n1-c1ccccc1Cl,-16.1,8.2,-21.3,30.3*,73.4*,57.4*
Cn1c(=O)c2cc(NC(=S)NC3CCCCC3)ccc2n1Cc1ccc(F)cc1,.,11.9,-20.1,17.2,.,.
C/C(=N\NC(=O)c1nc2ccccn2c1C)c1ccco1,.,23.8,13.5,-3.4,.,.
Cc1oc2c(C)c3oc(=O)c4c(c3cc2c1C)CCCC4,-3.0,8.3,-16.6,0.9,.,.
CCCCC(=O)Nc1cc(N(C)C)nc2ccccc12,0.4,13.8,-8.4,34.6*,+,+
Cc1ccc(NS(=O)(=O)c2ccc(NC(=O)C(C)Sc3ccc(Cl)cc3)cc2)c(C)c1 (stereo not given),6.3,2.0,7.2,81.5*,1.6,-3.4
CC(=O)N1CCC2(CC1)CC(=O)c1cc(OCC(=O)N3CCOCC3)ccc1O2,-14.3,9.9,-127.3,69.7*,66.8*,67.0*
Cc1ccc2c(c1)c1c3n2CCNC3CCC1 (stereo not given),.,-1.4,-2.4,81.2*!,44.1*,36.5*
CC12CC(c3ccccc3O1)C(/C(N)=N/NC(=O)c1ccc(F)cc1)C(=O)N2 (stereo not given),-1.7,-5.0,9.0,4.0,.,.
CCCc1cc(=O)oc2cc(C)cc(OCC(=O)NCc3ccncc3)c12,0.7,9.2,-22.6,61.2*,53.5*,40.7*
c1csc(-c2cnc3ccccc3n2)c1,-7.8,-0.3,-92.4,63.1*,-0.8,-2.1
COc1ccc(Cl)cc1-c1cc(C(=O)NCc2ccc(F)cc2)[nH]n1,.,6.4,6.5,-1.1,.,.
CN1OC[C@@H]2CN(C(=O)CCc3ccccc3)[C@H](c3cccc(Oc4ccccc4)c3)C[C@@H]21,.,2.8,1.5,-1.1,.,.
Cc1ccc(C(=O)Nc2ccc(C(=O)N/N=C/c3c[nH]c4ccccc34)cc2)cc1,-1.8,23.5,0.8,-1.0,.,.
CC(=O)Nc1cc(C(F)(F)F)ccc1N1CCOCC1,1.1,7.4,-8.8,-0.5,.,.
CSc1nsc(SC)c1CO,-2.0,-7.5,-8.8,39.2*,2.1,-7.7
NC(=O)c1cccc2cc3ccccc3cc12,-22.9,4.2,-118.3,36.6*,9.2,6.1
SMILES,RecA splice inh,GDH-TPI counter-1,CCHFV vOTU inh,FBA Mtb inh,Mtb FBA inh conf,GDH-TPI counter-2
Nc1ccc2c(c1)[nH]c(=O)c1ccccc12,.,5.0,-45.9,69.1*,2.6,3.3
COc1ccc2nc3oc(C(=O)N4CCC(C(N)=O)CC4)cc3cc2c1,-1.8,26.5,-41.2,98.2*,+,153.8*
COc1ccccc1CNC(=O)c1ccccc1NS(C)(=O)=O,-0.8,-7.5,-12.7,29.5*,101.9*,79.8*
COc1ccc(-c2cc3nc(NCCCN(C)C)n(C)c(=O)c3s2)cc1OC,.,19.9,-33.6,46.8*,128.7*,86.3*
Cc1cc(C(=O)NCc2ccccc2)c(=O)[nH]c1C,-0.6,3.9,-38.4,55.8*,102.8*,74.1*
Cc1cccc(N2CCN(C(=O)c3ccc4c(c3)CCN4S(C)(=O)=O)CC2)c1C,-0.2,7.0,7.0,-4.2,.,.
N#Cc1ccc(-c2csc(NC(=O)/C=C/c3cccs3)n2)cc1,-6.5,12.0,-5.9,1.1,.,.
COC(=O)c1c(C)cc(O)c(C=O)c1O,-2.6,7.6,.,0.6,.,.
O=C(O)c1cc(S(=O)(=O)O)cc(Nc2c3ccccc3nc3ccccc23)c1O,-10.7,-2.5,-72.4,43.2*,40.5*,33.9*
CC(C)CN(C(=O)CN1C(=O)NC(c2ccccc2)(c2ccccc2)C1=O)C1CCS(=O)(=O)C1 (stereo not given),.,-11.1,10.4,0.4,.,.
O=c1[nH]c2ccccc2[nH]c1=O,1.1,-7.2,-1.6,8.9,.,.
COC(=O)c1sccc1NC(=S)Nc1ccc(F)cc1F,0.3,5.8,-0.7,69.9*,79.2*,50.9*
COc1ncccc1-c1cnc2cccnn12,.,6.6,-79.2,92.0*,117.2*,100.1*
CCCn1c(-c2cc(OC)c(OC)c(OC)c2)nc2c1c(=O)[nH]c(=O)n2Cc1ccccc1,5.3,-3.7,-1.9,40.8*,12.3,8.9
Cc1c(C)c2ccc(OCC(=O)NCCCn3ccnc3)cc2oc1=O,0.6,12.6,-7.7,62.0*,195.3*,138.4*
Nc1cc(Br)cc2c1[nH]c(=O)c1ccccc12,.,8.8,8.3,-1.2,.,.
C=C(Cl)COc1cc(C)cc2oc(=O)cc(CC)c12,-1.9,4.5,8.9,32.3*,146.1*,118.0*
Clc1ccc(/C=C/c2nc3ccccc3[nH]2)cc1,5.6,38.9*,-71.1,53.5*,+,124.0*
Cc1ccccc1CNC(=O)c1ccccc1N,1.0,5.4,-37.2,78.0*,+,191.2*
Cc1ccc(C(=O)NCC(=O)OCC(=O)NC(C)C2CC3CCC2C3)cc1 (stereo not given),.,7.8,0.8,1.7,.,.
Nc1ccccc1C(=O)NCc1ccccc1,-2.5,-4.8,-7.1,44.4*,0.8,3.5
CSCC[C@H](NC(=O)c1ccc2ccccc2c1)C(=O)N1CCC2(CC1)NCCc1[nH]cnc12,-1.3,-3.7,12.0,0.3,.,.
COc1ccc(C(=O)NC2CCc3ccccc32)cc1OC1CCN(C(C)C)CC1 (stereo not given),-3.7,1.0,7.7,2.9,.,.
COc1ccc(-c2cc(C(=O)NCCN3CCOCC3)c3ccccc3n2)cc1OC,-1.0,15.6,-5.8,0.2,.,.
O=c1c2c(nc3cc(-c4ccc(F)cc4)[nH]n13)CCC2,-1.6,4.3,-22.6,38.0*,118.9*,81.5*
C=CCn1c(-c2cc3cccc(OC)c3o2)n[nH]c1=S,0.0,9.6,-26.5,43.8*,102.1*,71.7*
O=C(O)CN(c1ccccn1)S(=O)(=O)c1ccc(Cl)cc1,5.1,11.2,-5.2,35.1*,39.2*,36.1*
